Compounds without any hit were thinned out: in the full panel of roughly 83,000, 20% have a hit.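 Interpretation: 100, growth as untreated; towards 0, rising growth inhibition; 0, no net growth; 0 to -100, cell death. Compounds scoring below 10 were considered active.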 Values without a mark were called inactive. Activity calls are given as the source filed them.
Tests used:
Assay in all cases: NCI-60 one-dose screen, 48 h (100 = growth as untreated, 0 = no growth, -100 = all killed)
Conditions in all cases: 10 µM unless noted
NCI-H23 lung = system: NCI-H23 lung
NCI-H226 lung = system: NCI-H226 lung
NCI-H322M lung = system: NCI-H322M lung
HOP-62 NSCLC = system: HOP-62 NSCLC
HOP-92 NSCLC = system: HOP-92 NSCLC
NCI-H522 lung = system: NCI-H522 lung
A549/ATCC NSCLC = system: A549/ATCC NSCLC
786-0 renal = system: 786-0 renal
COLO 205 colon = system: COLO 205 colon
DU-145 prostate = system: DU-145 prostate
K-562 leukemia = system: K-562 leukemia
MALME-3M melanoma = system: MALME-3M melanoma
MDA-MB-231 breast = system: MDA-MB-231 breast
RXF 393 renal = system: RXF 393 renal
SF-268 CNS = system: SF-268 CNS
SF-295 CNS = system: SF-295 CNS
SF-539 CNS = system: SF-539 CNS
UACC-257 melanoma = system: UACC-257 melanoma
M14 melanoma = system: M14 melanoma
NCI-H460 lung = system: NCI-H460 lung

Structure (SMILES)	growth (NCI-H23 lung)	growth (NCI-H226 lung)	growth (NCI-H322M lung)	growth (HOP-62 NSCLC)	growth (HOP-92 NSCLC)	growth (NCI-H522 lung)	growth (A549/ATCC NSCLC)	growth (786-0 renal)	growth (COLO 205 colon)	growth (DU-145 prostate)	growth (K-562 leukemia)	growth (MALME-3M melanoma)	growth (MDA-MB-231 breast)	growth (RXF 393 renal)	growth (SF-268 CNS)	growth (SF-295 CNS)	growth (SF-539 CNS)	growth (UACC-257 melanoma)	growth (M14 melanoma)	growth (NCI-H460 lung)
CCCCCC(=O)OCC(=O)O[C@@H]1C[C@]2(C(C)C)O[C@@]1(C)[C@@H]1CC[C@@H](C)[C@H]1[C@@H]2OC(=O)/C=C/c1ccccc1	91.3%	86%	84.6%	91.7%	95.3%	55.9%	78.7%	54.4%	73.9%	73.4%	42.3%	49.8%	83.6%	-2.83% (active)	54.4%	90.2%	92.3%	87.2%	69.1%	–
COC(=O)c1c2c(c(C)[n+]([O-])c1C)C(=O)C=C(NCc1ccc(Br)cc1)C2=O	-44.8% (active)	-42.9% (active)	-14.9% (active)	-77.2% (active)	-53.8% (active)	-44.8% (active)	-28.2% (active)	-8.26% (active)	-69.8% (active)	-87.7% (active)	2.51% (active)	-97.9% (active)	-4.67% (active)	-46.1% (active)	-43.7% (active)	-97.9% (active)	-86.8% (active)	-80.6% (active)	-83.9% (active)	–
Cc1ccc(/C=C2\CN(C(=O)OC(C)(C)C)C/C(=C\c3ccc(C)cc3)C2=O)cc1	56.6%	84.9%	98.7%	94.9%	–	58.4%	–	56.5%	51.6%	38.7%	3.47% (active)	83.5%	88.3%	99.4%	49.1%	89.9%	90.4%	79.4%	43%	53%
Brc1c2c(c(Br)c3ccccc13)CCCC2	97.7%	85.8%	99.6%	84%	80.9%	75.5%	79.7%	102%	102%	110%	94.7%	108%	91%	101%	104%	101%	102%	89.8%	99.1%	–
CC(C)=NNc1ccccn1	68%	40.9%	19.4%	32.8%	40.4%	25.5%	35.1%	61.7%	3.92% (active)	48.4%	59.2%	48.5%	36.4%	69.8%	43.7%	67.6%	43.5%	11.9%	35.8%	–
Cc1ccc(-c2nc(/C=C3/C(=O)Nc4ccccc43)c3ccccn23)cc1	72.6%	88.7%	88%	91.8%	105%	57.7%	75.1%	104%	92.2%	-16.3% (active)	81.5%	116%	85.2%	38.2%	88%	91.9%	94.8%	102%	92.3%	–
c1ccc(C2=NN[C@H](c3cn(-c4ccccc4)nc3-c3ccccc3)C2)cc1	59.3%	25.5%	47.8%	-14.5% (active)	34.6%	75.6%	17.1%	6.85% (active)	66.5%	56.1%	85.2%	53.4%	14%	32.1%	52%	-23.8% (active)	38.5%	65.2%	45.6%	–
COc1cc(N2C(=O)[C@H](O)C2c2ccc(SC)cc2)cc(OC)c1OC (stereo partly specified)	23%	68.6%	37.1%	21.6%	26.1%	-19.8% (active)	17%	11.3%	-53.3% (active)	3.72% (active)	5.68% (active)	71.7%	30.3%	15.3%	28.1%	10.1%	16.3%	42.1%	6.4% (active)	–
